Assay outcomes: PubChem BioAssay, Buhrlage Lab, Dana-Farber Cancer Institute and Novartis Institutes for BioMedical Research (Cambridge, Mass)
Hits are enriched below; roughly 11% of the tested compounds scored in any of these assays.
USP30 block = human USP30 deubiquitinase inhibition; purified USP30, Ub-rhodamine cleavage fluorescence; Q70CQ3; AID 1645860; hit rate 5.3% among 47,000; inhibition, % at 25 µM
USP17 block = blocks human USP17 ubiquitin-rhodamine cleavage; A8MUK1; purified USP17, Ub-rhodamine cleavage fluorescence, 3 h; inhibition, % at 50 µM; hit rate 6.5% among 47,000; AID 1645855
Target sequence (A8MUK1 whole entry, looked up): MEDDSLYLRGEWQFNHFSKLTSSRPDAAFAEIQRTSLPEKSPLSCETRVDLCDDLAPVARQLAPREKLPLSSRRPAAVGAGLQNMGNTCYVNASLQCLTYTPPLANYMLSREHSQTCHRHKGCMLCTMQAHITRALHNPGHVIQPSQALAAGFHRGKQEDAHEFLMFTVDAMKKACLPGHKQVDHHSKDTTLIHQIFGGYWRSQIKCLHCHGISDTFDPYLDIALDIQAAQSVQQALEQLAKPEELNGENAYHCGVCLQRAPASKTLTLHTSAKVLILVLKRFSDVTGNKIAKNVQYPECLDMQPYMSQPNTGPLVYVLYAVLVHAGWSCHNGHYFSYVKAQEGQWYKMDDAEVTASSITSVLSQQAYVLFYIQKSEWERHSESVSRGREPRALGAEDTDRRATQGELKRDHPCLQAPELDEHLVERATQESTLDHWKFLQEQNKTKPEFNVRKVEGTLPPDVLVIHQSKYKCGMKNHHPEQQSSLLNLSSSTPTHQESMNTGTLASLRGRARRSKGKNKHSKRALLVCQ
USP28 inh = inhibitors of human USP28 deubiquitinase | Q96RU2 | purified USP28, Ub-rhodamine cleavage fluorescence, 30 min | inhibition, % at 25 µM | hit rate 3% among 47,000
Numbers without * were called inactive; i = inactive; . = no result given. Rule as the data show it: active = inhibition above about 30%; inactive = the rest.

SMILES	USP30 block	USP17 block	USP28 inh
O=C(Nc1cccc(-c2ccc(N3CCOCC3)nn2)c1)c1ccc2ccccc2c1	-14	-3	4
C[C@@H]1CCC2(C)CC[C@]3(C)C(=CCC4[C@@]5(C)CCC(O)C(C)(C)C5CC[C@]43C)C2[C@H]1C (some centres not stated)	21	9	10
O=C(Cn1c(=O)n(CCC(=O)NC2CCCC2)c(=O)c2ccccc21)NCc1ccccc1Cl	21	10	-5
COc1ccc(Cn2c(N3CCCCC3)nc3c2c(=O)n(C)c(=O)n3C)cc1	26	15	11
O=C(CSc1nnc(Cc2ccccc2)n1C1CCCCC1)Nc1ccccc1Cl	20	4	14
Cc1nc(Sc2ccc3ccccc3c2)c2oc3ccccc3c2n1	40*	42*	18
CC(C)(C)CC(=O)N1CCc2cc(-c3csc(NC(=O)CNc4ccccc4)n3)ccc21	-25	-2	-14
N#Cc1ccc(CC(C(=O)Nc2ccc3c(c2)OCO3)C(=O)c2ccccc2)cc1 (configuration not stated)	35*	13	15
CN1CCCn2cc(S(=O)(=O)NCCc3ccc(Cl)cc3)cc2C1=O	-13	-3	-6
CSCCC(NC(=O)c1ccccc1)c1nc2ccccc2n1CC(=O)Nc1ccccc1 (configuration not stated)	11	-36	3
CC(CCc1ccccc1)NCc1c(C(=O)O)n(Cc2ccc(F)cc2)c2ccccc12 (configuration not stated)	4	2	34*
CN(C)c1ccc(C2CC(c3c(O)n(C)c(=O)[nH]c3=O)=Nc3ccccc3S2)cc1 (configuration not stated)	24	65*	51*
Cc1nc(-c2ccccc2C(=O)O)cc(C2CCN(S(C)(=O)=O)CC2)n1	-4	-4	-13
CC(=O)NC[C@H]1C[C@]2(C)[C@@H](CCCC[C@]2(C)O)N1C(=O)c1ccn(C)n1	25	7	8
O=C(NCc1ccco1)c1cc(OCc2ccccc2)nc2ccccc12	-17	-18	-2
NC(=O)c1cc2cc(F)ccc2nc1C1CCN(C(=O)CCC(=O)c2cccnc2)CC1	0	-10	2
COc1ccccc1Cn1c(=O)[nH]c2ncccc2c1=O	17	27	14
CCN(CC)C(=O)c1sc(NC(=O)/C=C/c2c(F)cccc2Cl)c(C#N)c1C	-29	62*	17
Cc1cc(C)c(C)c(Oc2coc3cc(O)ccc3c2=O)c1	7	6	34*
COc1ccc(S(=O)(=O)N2CCCCC2)cc1N(C)S(=O)(=O)c1ccc(C)cc1	8	-6	-5
CN(C)c1nc2cc(C(=O)N3CCOCC3)sc2n1-c1ccccc1	.	19	.
Cn1c(=O)c(C2CCCCC2O)nc2c(OCc3ccccc3)nc(N)nc21 (configuration not stated)	-46	42*	-10
O=C(c1ccc(S(=O)(=O)N2CCOCC2)cc1)N1CCN(C2=NS(=O)(=O)c3ccccc32)CC1	11	1	4
COc1ccccc1NC(=O)CN1CCC2(CC1)CN(C(C)=O)Cc1cc(C)ccc1O2	-40	-111	-17
CN(c1ccc(Oc2ccc(C(F)(F)F)cn2)cc1)S(=O)(=O)c1ccccc1	-4	38*	17
SMILES	USP30 block	USP17 block	USP28 inh
COc1ccccc1NC(=O)C1=C(C)Nc2nnnn2C1c1cccnc1 (configuration not stated)	20	6	12
O=C(NCCCN1CCCC1=O)c1ccc(N2CCCC2=O)cc1	2	2	0
CCOc1ccc(NC(=O)CS(=O)(=O)c2[nH]c(-c3cccc(OC)c3)nc2-c2ccccc2)cc1	18	13	19
COc1cc(OC)c2c(C)c(CC(=O)Nc3cccc(C(C)O)c3)c(=O)oc2c1 (configuration not stated)	7	30*	9
COc1ccc(NC(C)=O)cc1S(=O)(=O)N(CC(=O)Nc1ccc(C)cc1)CC(=O)Nc1ccc(C)cc1	19	34*	-8
COc1nc(-c2ccc(C)cc2)ccc1-c1noc(-c2cccc(C)c2)n1	-39	-10	-13
O=C(COc1ccc(F)cc1)Nc1cc(F)c2nc(N3CCOCC3)ccc2c1	-4	51*	-1
CN1C(=O)c2cc(S(=O)(=O)NCc3ccccc3)ccc2Oc2cccnc21	.	-15	.
CC1(C)c2cc(F)ccc2N2CCC(=O)NC21/C=C/c1ccc(F)cc1 (configuration not stated)	-91	-96	-43
CC1=C(C(N)=O)C(c2ccc(C)o2)n2nc(-c3cccc(Cl)c3)nc2N1 (configuration not stated)	-29	-11	-8
COc1ccc(CCNC(=O)c2ccc3c(c2)SC2=NS(=O)(=O)CCN23)cc1	-5	-3	16
COc1cccc(N2CCN(c3ccc4nnc(CCC(=O)NCCN5CCN(C)CC5)n4n3)CC2)c1	24	12	14
Cc1cc2n(n1)CC(C)(C(=O)NCc1ccccc1)N(c1ccc3c(c1)OCCO3)C2=O (configuration not stated)	-16	-14	-4
O=C(C1CCC1)N1CCN(Cc2nncn2C2CCCCC2)CC1	3	0	-6
COc1cccc(S(=O)(=O)N2Cc3ccccc3N(C)C(C)C2)c1 (configuration not stated)	12	10	5
O=C(COc1ccc(F)cc1)Oc1ccc(-n2cnnn2)cc1	30*	5	20
Cc1ccc(NC(=O)c2cc(CN3CCOCC3)on2)cc1C	-2	0	11
Cc1noc(-c2ccc(N3CCCC(C(=O)Nc4ccc(F)cc4F)C3)nc2)n1 (configuration not stated)	-26	-1	-12
COc1ccc2nc(SCC(=O)Nc3ccc(NC(C)=O)cc3)n(S(=O)(=O)c3ccc(Cl)cc3)c2c1	-5	-14	-3
CC(=O)c1ccc(S(=O)(=O)N2CCC3(CC2)NC(=O)c2ccccc2N3)cc1	12	16	2
Cc1ccccc1CC(=O)N1C[C@@H](c2ccccc2F)[C@@]2(COCCC(=O)N2)C1	19	18	8
CN(C)c1ccc(C2CC(c3ccc(Br)cc3)=NN2C(=O)CCC(=O)O)cc1 (configuration not stated)	26	32*	23
CNc1nc(C2CCN(S(=O)(=O)c3ccc(C)c(F)c3)C2)nc2c1CCN(C(C)=O)C2 (configuration not stated)	0	-2	1
Cc1ccc(CN2CC[C@@H]3[C@H]2C(=O)NC[C@H](CCC(=O)NCc2cccnc2)N3C)cc1	-43	-74	-9
O=C(Nc1nnc2n1CCCS2)c1cccc(Cl)c1	12	-23	59*
SMILES	USP30 block	USP17 block	USP28 inh
COc1ccc(C)cc1NC(=O)c1cc2cccnc2n(C)c1=O	.	37*	.
COc1ccccc1NC(=O)N1CCCC1c1c(C)noc1C (configuration not stated)	0	6	2
Cc1ccc(S(=O)(=O)N2CCN(S(=O)(=O)N3CCCCCC3)CC2)cc1	40*	21	4
Cc1nn(C)c(C)c1C1CCCN1C(=O)CN1C(=O)NC(C)(C)C1=O (configuration not stated)	17	.	7
CN(C)S(=O)(=O)c1cccc(NC(=O)c2ccc(N3CCCC3=O)cc2)c1	32*	48*	44*
Cc1cccc(O)c1C(=O)OC(C)c1cccc2nc3c(C(=O)O)cc4c(c3nc12)C(C)c1cccc2c1N4c1cccc(C(=O)O)c1N2 (configuration not stated)	101*	100*	100*
Fc1ccc(CN2CCC[C@@H]2Cn2nnc(-c3ccncc3)n2)cc1F	5	-7	16
CC(O)/C=C/C1OC(=O)CC1Nc1ccc(CO)cc1 (configuration not stated)	0	44*	2
